# Source: the supplement of paper PMC6555819
# Columns and labels:
# Assay in all cases: PBM binding z-score (relative to random genomic background probes); higher = stronger binding; sequences stand for … in GC…GCGATTGACAGCGTAGAATGAAGG
# [1] = tested on: FXR:RXRa (NR concentration 270 nM, RXRa partner concentration 90 nM)
# Summary of the method: (§1)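 Binding z-scores take random background probes as their reference. They come from custom Agilent 4×180K protein-binding microarrays incubated 1 h with ligand-free nuclear receptor dimers, with antibodies against each partner (one per run) detecting binding. Scanned fluorescence was regression-normalized.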
# [2] = tested on: LXRa:RXRa (NR concentration 270 nM, RXRa partner concentration 90 nM)
# Summary of the method: as §1
# [3] = tested on: LXRa homodimer (NR concentration 270 nM)
# Summary of the method: as §1
# [4] = tested on: LXRb:RXRa (NR concentration 270 nM, RXRa partner concentration 90 nM)
# Summary of the method: as §1
# [5] = tested on: LXRb homodimer (NR concentration 270 nM)
# Summary of the method: as §1
# [6] = tested on: PPARa:RXRa (NR concentration 270 nM, RXRa partner concentration 90 nM)
# Summary of the method: as §1
# [7] = tested on: PPARg:RXRa (NR concentration 180 nM, RXRa partner concentration 90 nM)
# Summary of the method: as §1
# [8] = tested on: PPARg:RXRa 270nM:90nM, anti-RXR (NR concentration 270 nM, RXRa partner concentration 90 nM)
# Summary of the method: as §1
# [9] = tested on: PPARg:RXRa 30nM:10nM, anti-RXR (NR concentration 30 nM, RXRa partner concentration 10 nM)
# Summary of the method: as §1
# [10] = tested on: PPARg:RXRa 90nM:30nM, anti-RXR (NR concentration 90 nM, RXRa partner concentration 30 nM)
# Summary of the method: as §1
Sequence,PBM binding z-score [1],PBM binding z-score [2],PBM binding z-score [3],PBM binding z-score [4],PBM binding z-score [5],PBM binding z-score [6],PBM binding z-score [7],PBM binding z-score [8],PBM binding z-score [9],PBM binding z-score [10]
TCGAGTAGGTTTGTCGGGGCATTCAGCCAACATA,0.314,0.103,0.0222,0.558,-0.504,0.326,-0.493,0.144,1.1,0.717
GCTAGCAGGCCATTTGGGTCACTAAATGACGGGC,0.069,-0.203,-0.746,-0.105,-1.17,1.44,0.795,0.692,-0.344,0.257
GCTAGCAGGCCATTTGGGTCACTGAATGACGGGC,-0.0182,-0.185,-0.885,-0.0353,-0.763,1.33,0.576,0.447,-0.489,-0.116
TAGCCTAGGTCATTGGGCCATTATAGTACGCATC,4.57,3.93,1.08,2.84,0.197,4.22,4.13,3.99,1.45,3.32
CGAGCTAGGTCAAGGACAGTGAATCTCCGCACGC,3.4,2.03,-0.283,1.22,-0.582,3.06,2.07,2.14,0.109,1.07
ATCTCTAGGTAAAGATACTTCAGTGAATGCAAAT,0.262,0.149,0.0511,0.403,0.44,0.361,0.884,0.723,0.521,0.608
TCTTCTAGGTCAGTTGGTCAGCTAACGAGCTGCC,2.21,1.87,0.567,1.71,3.5,2.99,3.77,4.43,4.38,4.54
CGAACTAGGTCATCCAGGACAATGAATACATTGA,4.61,2.74,0.73,2.14,0.294,4.83,7.88,6.22,4.07,6.1
CCTTACGGGGCAAGGTTATAGCACGGGTGGTACG,0.333,0.325,-0.577,0.153,-0.736,1.33,0.791,0.819,-0.199,0.442
CCTACTGGGCCACGAAAAGTCATTGATTCAGTGA,-0.198,-0.0823,-0.286,-0.375,-0.772,0.98,1.63,1.67,0.153,0.689
AGAACGAGGGCACGCTGCGTTGATAGCAGAGTAG,0.623,0.419,-0.7,-0.144,-0.905,1.75,1.89,1.74,0.373,1
CGAAGTAGGTCATCCAGGACAGTGAATACATTGA,4.86,3.19,1.2,2.64,0.447,5.16,8.31,7.05,4.99,6.9
AAAACGAGGGCAATGAGTTGATAGCACGGGTGGC,0.531,0.364,-0.353,-0.0182,-0.657,1.55,2.02,1.44,0.0987,0.879
TTTCGGAGGACACGAAAGGTCAGAGCTCGACATC,3.67,4.36,4.05,3.47,0.13,3.77,1.9,2.77,0.718,1.71
TCTAGTAGATCAACAGGAGGTTAAGAAAGATCGA,0.568,1.07,0.252,0.768,-0.7,1.36,0.296,1.55,2.92,2.01
CCTCGGAGGACAACAGTAGGTCAGAGCTGCCAGA,0.249,0.959,1.04,0.175,-0.765,1.37,0.475,0.552,-0.754,0.0572
TCTGCTAGGTCAGTTGATCAGCTAACGAGCTGCC,0.721,0.672,-0.553,0.169,-0.0241,0.983,0.167,1.28,1.07,1.27
CCTAGTTGGTCAGGAGGTCACACATCGGATATGA,3.47,3.35,2.05,3.2,0.972,4.03,3.29,3.64,1.24,2.91
TCATATAGGTAAGTGCTAGGTGAAAGTCCGATCT,0.366,0.752,0.094,0.207,0.122,0.896,0.556,2.06,3.39,2.49
TCTTGTAGATCAATAGAGGTTAAGTAAGTGCGCT,1.18,3.63,0.745,1.96,-0.0782,2.03,0.0612,1.68,2.63,2.16
CCAGACAGGTGAGAAGGTAAATCAGCCTCGATTA,0.109,0.108,-0.129,0.141,-0.154,0.484,0.39,0.456,0.0319,0.15
ATATGTAGGTTACATCCGGGTCATTCAGGCTATG,2.66,4.27,1.82,3.02,0.76,4.32,5.92,5.17,2.54,4.54
CCGGGTAGGTTATGGGGCATTCAGGCAACGGTGA,0.235,0.484,0.0736,0.904,-0.348,1.54,2.18,3.16,0.788,2.58
CCAGACAGGTGAAAGTTAACTCAGTCTGGTACGC,-0.0765,0.237,-0.419,0.191,-0.617,2.21,2.62,4.15,1.99,3.83
TAGCCTAGGTCATGGGCCAGTAGACCACGCGAAC,4.96,3.57,0.0345,2.2,-0.335,4.38,4.13,3.94,1.03,3.07

Sequence,PBM binding z-score [1],PBM binding z-score [2],PBM binding z-score [3],PBM binding z-score [4],PBM binding z-score [5],PBM binding z-score [6],PBM binding z-score [7],PBM binding z-score [8],PBM binding z-score [9],PBM binding z-score [10]
CTACCAAGGTGAACAAGGTCTTTGATTACTATTC,0.811,0.534,-0.122,1.18,-0.113,1.71,0.626,0.721,0.0464,0.438
CCTAGCAGGCCAGGGGCACTCAAGCATTTCGCTT,-0.742,-0.659,-0.647,-0.578,-1.19,-0.331,-0.281,-0.0349,-0.949,-0.765
TCGAGTTGGTTAGTCGGGGCATTCAGCCAACATA,0.0149,-0.0453,-0.453,0.513,-0.685,0.218,-0.686,0.5,1.2,0.81
ATCTCTATGTAACAAGTTCAGTGAAAGAGAGGAC,-0.00461,0.0801,0.289,0.189,0.769,0.267,0.597,0.532,0.31,0.575
AGAACGAGGGCACGCTGAGTTGATGGCAGAGTAG,0.805,0.828,-0.81,0.0668,-1.05,2.22,2.22,1.63,0.228,1.27
TCATATAGGTAGACAGGTGAAAGTCCGTAAGTTA,0.952,1.11,0.173,0.898,-0.226,1.32,0.974,2.5,3.79,3.27
TCTATTAGTTGATTAGGGCATCCGAAACAGCGGA,0.685,0.731,0.192,0.397,0.553,0.769,0.185,1.91,3.47,2.78
ATATCTAGGTAACAAGTTCAGTGAAAGAGAGGAC,0.903,1.07,0.574,0.857,0.917,3.32,5.22,4.43,2.41,4.16
CCTACTGGGCTAAAAAGGTCATTGATGCCGATAA,3.31,3.96,3.16,3.89,0.0245,4.67,2.38,3.6,1.21,2.6
CCGACTGGGGCACAAAGGTTACCATACCATCCGG,0.682,0.574,0.127,1.44,-1.09,3.24,4.16,5.34,2.72,5.14
GCTAGTTGGTCAGTAAAAGCTCACACACCGGTCG,-0.135,-0.249,-0.0683,-0.56,-0.539,-0.386,0.13,-0.0391,-0.355,-0.193
AGTCAAGGTTCATCTAGGTAACGTAAGATATGCT,5.36,4.13,1.89,2.57,0.451,3.64,3.69,3.68,1.41,2.98
AATACAGGGTCATCGTAGGGCAGAGTACGCACAG,7.54,6.88,2.95,5.07,1.16,5.83,6.94,6.07,2.84,4.96
TGAATGAGGTTAAAAATCAGGGAACGTGGCGTCG,1.83,1.78,-0.491,1.1,0.545,2.87,1.72,2.33,1.16,1.77
GGAACGAGGGCAAGTTGATTGCAGAGTTTGATGG,1.16,0.697,-0.325,0.396,-0.755,1.84,0.925,1.03,-0.0716,0.569
CTCAAAAGGTCGTGCTCAGGTGAGTATACCAAAC,5.46,4.03,0.165,3.42,0.129,4.98,3.14,3.85,0.896,2.75
ATCTCTAGGTAAAAATAGTTCAGTGAATGCAAAT,0.334,4.28,0.864,0.965,0.656,0.534,0.601,0.436,0.563,0.283
TCGCGGAGGACACGAAGGTCAGAGCTTTCCAGAG,0.923,0.953,0.0426,0.704,-1.29,1.84,0.306,1.15,0.607,0.901
ATCGAAAGGTCGAGGTGATTATAGAGAAAGGGAA,4.57,3.62,0.192,2.64,0.41,4.56,3.24,3.59,1.31,2.75
CCTACTGGGCCATCGGGTCATTGATATCAACGTT,1.37,1.03,-0.0763,1.51,-0.423,3.29,3.03,4.12,1.34,3.22
GCTTGTAGATCATGGTTAAGAAAGACTAAGCTAA,-0.444,-0.5,-0.382,-0.729,-0.647,-0.285,-0.054,0.171,-0.126,-0.187
CCTAGCGGGCCAATCTGGGTCACTCAAGGCTTGA,0.251,0.915,-0.728,0.534,-1.32,2.88,1.65,1.99,-0.227,1.17
GATACAAGGTCAAGGCCAGAGTACGCGTATTGAT,7.16,5.44,1.37,4.03,0.481,5.49,5.86,5.56,2.28,4.41
TTACCAAGGTGAAGGTCCTTGATCCCTCTGTAGA,0.794,0.644,-0.31,1.04,-0.95,1.87,1.33,2.39,0.878,2.03
